Compound activity from PubChem BioAssay.
A selection: hits, their analogues and other compounds. The true share with any hit is near 11%.
G9a block: qHTS Assay for Inhibitors of Histone Lysine Methyltransferase G9a | G9a H3K9 monomethylation, AlphaScreen, 2 h | Potency, µM (highest dose often 102 µM), for the others: at the highest dose activity, negative = inhibition, usual class: inhibitors | hit rate 8.8% among 350,000 | AID 504332, 2011; also: % is scaled to controls: 0 for no effect and ±100 for the full control effect; nearly all actives have a fitted effect of over 75% in size
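Using a bead-based AlphaScreen, monomethylated H3K9 product from 2 h room-temperature reactions (G9a 20 nM, peptide 500 nM, SAM 20 uM) was detected with 0.5 ug/mL rabbit anti-H3K9me1 antibody.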
L3MBTL1 inh: qHTS Assay for the Inhibitors of L3MBTL1; Lethal(3)malignant brain tumor-like protein 1 (Homo sapiens), Q9Y468; AlphaScreen L3MBTL1–H3K9me1 peptide binding; Potency, µM (doses to about 57.1 µM), for the others: top-dose activity, negative = inhibition, most hits filed as inhibitors; hit rate 0.66% among 230,000; also: % is scaled to controls: 0 for no effect and ±100 for the full control effect; nearly all actives have a fitted effect of over 60% in size
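L3MBTL1 (50 nM) pre-complexed 30 min with biotinylated H3(1-15)K9me1 peptide (75 nM), then compounds added for 30 min at room temperature; AlphaScreen streptavidin donor/nickel chelate acceptor beads (10 ug/mL final) read after 30 min dark incubation.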
BAZ2B block: qHTS Assay for Inhibitors of BAZ2B | AlphaScreen BAZ2B-H3K14Ac peptide displacement | Potency, µM (highest dose often 114 µM), inactives show at the highest dose activity change, negative = inhibition, actives largely listed as inhibitors | hit rate 4.4% among 360,000 | Bromodomain adjacent to zinc finger domain protein 2B (Homo sapiens), Q9UIF8; also: % is scaled to controls: 0 for no effect and ±100 for the full control effect; nearly all actives have a fitted effect of over 60% in size
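BAZ2B (50 nM) with biotin-H3(5-23)K14Ac peptide (50 nM) in PBS pH 7.4, 0.01% Tween-20, preformed 30 min, then compound 30 min at room temperature; top concentration 110uM. AlphaScreen streptavidin donor/nickel chelate acceptor beads (10 ug/mL final), 20 min dark, signal read.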
HP1b chromo inh: HTS for Inhibitors of HP1-beta Chromodomain Interactions with Methylated Histone Tails | Potency, µM (titrated, usually from 114 µM), inactives show at the top dose activity change, negative = inhibition, usual class: inhibitors | Chromobox protein homolog 1 (Homo sapiens), P83916 | hit rate 0.56% among 390,000 | AID 540317, 2011 | AlphaScreen HP1-beta / biotin-H3K9me3 peptide binding; also: nearly all actives have a fitted effect of over 70% in size
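Compound inhibition of the preformed complex between 50 nM HP1-beta and 50 nM biotinylated H3K9me3 peptide was read by AlphaScreen. Buffer was PBS pH 7.4 with 0.01% Tween-20. Incubations ran 30 min at room temperature, with 10 ug/mL donor/acceptor beads.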
JMJD2A Tudor: qHTS Assay for Inhibitors of JMJD2A-Tudor Domain; AlphaScreen JMJD2A-Tudor / H3K4me3 peptide binding; AID 504339, 2011; Potency, µM (series often up to 114 µM), inactives show at the highest dose activity change, negative = inhibition, most hits filed as inhibitors; hit rate 4.4% among 390,000; Lysine-specific demethylase 4A (Homo sapiens), O75164; also: % is scaled to controls: 0 for no effect and ±100 for the full control effect; nearly all actives have a fitted effect of over 50% in size
Target sequence (O75164 whole entry, looked up, the tested form may be a part): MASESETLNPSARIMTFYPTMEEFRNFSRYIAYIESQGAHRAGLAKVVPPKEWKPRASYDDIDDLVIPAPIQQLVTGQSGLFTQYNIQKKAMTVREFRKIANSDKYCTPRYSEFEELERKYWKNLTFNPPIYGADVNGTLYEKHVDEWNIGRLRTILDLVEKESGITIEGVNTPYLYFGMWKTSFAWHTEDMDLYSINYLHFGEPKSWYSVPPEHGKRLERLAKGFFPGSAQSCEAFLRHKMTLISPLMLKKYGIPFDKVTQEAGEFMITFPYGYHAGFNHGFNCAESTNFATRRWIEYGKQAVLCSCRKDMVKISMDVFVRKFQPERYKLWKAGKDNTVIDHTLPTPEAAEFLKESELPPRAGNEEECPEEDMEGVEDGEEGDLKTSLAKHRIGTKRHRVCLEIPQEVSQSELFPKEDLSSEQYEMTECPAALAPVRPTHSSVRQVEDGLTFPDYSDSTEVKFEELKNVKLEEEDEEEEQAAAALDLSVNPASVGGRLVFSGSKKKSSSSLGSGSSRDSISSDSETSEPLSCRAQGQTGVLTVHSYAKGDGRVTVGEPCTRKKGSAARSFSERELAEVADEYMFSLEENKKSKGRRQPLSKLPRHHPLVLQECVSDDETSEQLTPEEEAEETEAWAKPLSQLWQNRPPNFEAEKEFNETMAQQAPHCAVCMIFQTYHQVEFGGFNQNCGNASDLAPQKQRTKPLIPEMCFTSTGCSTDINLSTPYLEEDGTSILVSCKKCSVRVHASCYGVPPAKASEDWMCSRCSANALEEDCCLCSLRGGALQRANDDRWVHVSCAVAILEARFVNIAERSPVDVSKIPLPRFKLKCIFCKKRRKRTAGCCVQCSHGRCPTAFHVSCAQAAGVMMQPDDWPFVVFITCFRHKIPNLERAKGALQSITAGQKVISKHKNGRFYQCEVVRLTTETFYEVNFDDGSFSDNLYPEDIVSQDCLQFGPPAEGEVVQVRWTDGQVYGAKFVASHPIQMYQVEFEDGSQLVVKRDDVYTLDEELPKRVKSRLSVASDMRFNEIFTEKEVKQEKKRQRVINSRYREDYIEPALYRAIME
Numbers without * were called inactive; [ ] = remark or other dose. Calls follow the shape of the dose curve; as a rule, active = well fitted inhibition curve with a large enough effect; inconclusive = small, poorly fitted or top-dose-only effect; inactive = no such curve, though single readings can be large or run the other way. Potency is read from the fitted curve at half-maximal effect.

`Cc1onc(-c2ccccc2)c1-c1n[nH]c(=S)n1-c1ccccc1Cl` gave G9a block 23.2%[0.501 µM], L3MBTL1 inh -2.1%, BAZ2B block -25.6%, HP1b chromo inh 21.7% and JMJD2A Tudor -28.1%.
`Cc1ccccc1N1CC(C(=O)Nc2ccc(S(=O)(=O)N3CCCCC3)cc2)CC1=O` (stereo not given) gave G9a block 70.8µM*, BAZ2B block -8.4%, HP1b chromo inh 36.5% and JMJD2A Tudor -17.4%[57.1 µM].
`CCOc1ccc(-c2nc(C#N)c(N3CCN(C)CC3)o2)cc1` gave G9a block -27.3%[12.7 µM], BAZ2B block -31.1%, HP1b chromo inh -12.2% and JMJD2A Tudor -25.2%.
For CCn1c(SCc2ccccc2C)nc(=O)c2c(C(=O)OC)cc(C3CC3)nc21 the results were G9a block -2.9%[59 µM], BAZ2B block -7.6%, HP1b chromo inh 6.8%[57 µM] and JMJD2A Tudor -31.5%.
For COC(=O)c1[nH]c2cccc(OC)c2c1NC(=O)CCN1CCSCC1 the results were G9a block 5.3%, L3MBTL1 inh 1.9%, BAZ2B block 1.0%, HP1b chromo inh 34.6% and JMJD2A Tudor 6.0%.
`CC(C)(C)NC(=S)NCCc1ccccc1` gave G9a block 44.7µM*, L3MBTL1 inh 3.6%, BAZ2B block 10.5%, HP1b chromo inh 55.7% and JMJD2A Tudor 2.1%[57.1 µM].
Screening Cc1nc(Nc2ccccc2)sc1C returned G9a block 12.6µM*, L3MBTL1 inh -18.1%, BAZ2B block inconclusive, HP1b chromo inh -5.1% and JMJD2A Tudor inconclusive.
For CCOC(=O)c1c(S(=O)(=O)N2CCCC(C(=O)NCc3ccccc3OC)C2)c(C)n(C)c1C (stereo not given) the results were G9a block 2.9%[59 µM], BAZ2B block 0.9%, HP1b chromo inh 25.9% and JMJD2A Tudor -24.3%.
`O=C(O)c1ccc(NNC(=S)Nc2cc(C(F)(F)F)ccc2Cl)cc1` gave G9a block 35.5µM*, BAZ2B block inconclusive, HP1b chromo inh -6.4% and JMJD2A Tudor -32.9%.
Screening O=C(NCCS(=O)(=O)NCc1ccccn1)c1ccccc1 returned G9a block 61.4%, L3MBTL1 inh -8.0%, BAZ2B block 4.4%, HP1b chromo inh -2.4% and JMJD2A Tudor 2.82µM*.
Screening COCCNC(=S)N(CCc1c(C)[nH]c2ccc(F)cc12)Cc1cccs1 returned G9a block inconclusive, HP1b chromo inh -8.1% and JMJD2A Tudor inconclusive.
Screening Cc1nc(NC(=O)c2cc3ccccc3o2)sc1C returned G9a block 20.5%, BAZ2B block 56.2µM*, HP1b chromo inh 6.5% and JMJD2A Tudor -11.7%.
For O=C(O)CC1S/C(=N/N=C/C=C/c2ccccc2[N+](=O)[O-])NC1=O (stereo not given) the results were G9a block -9.2%[59 µM], L3MBTL1 inh 9.0%, BAZ2B block 7.0%, HP1b chromo inh 34.4% and JMJD2A Tudor inconclusive.
Oc1ccc(/C=N/Nc2cc(N3CCOCC3)nc(N3CCOCC3)n2)cc1O was read as G9a block inconclusive, L3MBTL1 inh -6.6%, BAZ2B block inconclusive, HP1b chromo inh inconclusive and JMJD2A Tudor 56.2µM*.
Cc1c(OC(C)C(=O)NCc2ccccn2)ccc2c3c(c(=O)oc12)CCC3 (stereo not given) was read as G9a block 20.5%, BAZ2B block -3.6%, HP1b chromo inh 41.3% and JMJD2A Tudor -20.1%.
Cc1ccc(NC(=O)c2sc(N)nc2C)cc1 was read as G9a block 19.1%, BAZ2B block -4.0%, HP1b chromo inh 38.3% and JMJD2A Tudor -13.2%.
CCCCn1c(N)c(N(CC(C)C)C(=O)CSc2nnc(C)n2-c2ccccc2)c(=O)[nH]c1=O was read as HP1b chromo inh 34.9% and JMJD2A Tudor 13.8%.
For Cn1nnc2c(N3CCCCC3)ncnc21 the results were G9a block -1.9%[59 µM], BAZ2B block 0.2%, HP1b chromo inh 36.3% and JMJD2A Tudor -2.7%.
CN(O)/C=N/C(=S)Nc1ccc(Cl)cc1Cl was read as G9a block 3.55µM*, L3MBTL1 inh 0.2%, BAZ2B block inconclusive, HP1b chromo inh 9.1% and JMJD2A Tudor -22.0%.
For Cc1ccc(-c2cc3c(n2-c2ccccc2F)CC(C)(C)CC3=O)cc1 the results were G9a block -21.0%[59 µM], BAZ2B block -14.1%[57.1 µM], HP1b chromo inh 27.0% and JMJD2A Tudor -3.7%.
Cc1ccc(N(CCC#N)C(=O)COC(=O)C2=COCCO2)cc1 was read as G9a block 39.8µM*, L3MBTL1 inh 3.0%, BAZ2B block 11.0%, HP1b chromo inh -0.9% and JMJD2A Tudor -8.3%.
`O=[N+]([O-])c1nn(-c2ccc3c(c2)OCCO3)n(O)c1=Nc1ccc(Cl)cc1` gave G9a block inconclusive, L3MBTL1 inh -10.1%, BAZ2B block inconclusive, HP1b chromo inh -5.4% and JMJD2A Tudor -29.7%.
`COc1ccc(NC(=O)c2c(C)oc3ccc(O)c(CN4CCN(Cc5ccccc5)CC4)c23)cc1Cl` gave G9a block inconclusive, BAZ2B block -36.3%, HP1b chromo inh -9.1% and JMJD2A Tudor inconclusive.
For C/C(=N\Nc1nc(C)c(C)s1)c1ccc([N+](=O)[O-])cc1 the results were G9a block 17.8µM*, L3MBTL1 inh -18.5%, BAZ2B block 35.5µM*, HP1b chromo inh inconclusive and JMJD2A Tudor inconclusive.
Screening CCOC(=O)c1[nH]nc(-c2cc(CC)c(O)cc2O)c1-c1cscn1 returned L3MBTL1 inh -6.0%, BAZ2B block inconclusive, HP1b chromo inh 25.9% and JMJD2A Tudor 89.1µM*.
Screening Cc1cc(C2=NNC(=NC3CCCCC3)SC2)c(C)n1-c1c(C)n(C)n(-c2ccccc2)c1=O returned G9a block -25.2%[59 µM], L3MBTL1 inh -8.5%, BAZ2B block inconclusive, HP1b chromo inh 0.4% and JMJD2A Tudor -35.9%.
COc1ccccc1C1CC(c2ccco2)=NN1S(C)(=O)=O (stereo not given) was read as G9a block -38.4%, L3MBTL1 inh -1.4%, BAZ2B block -13.5%, HP1b chromo inh -22.4% and JMJD2A Tudor 50.1µM*.
`O=C(Nc1ccc(F)cc1)C1CCN(S(=O)(=O)c2ccc3c(c2)CCCN3C(=O)C2CCC2)CC1` gave G9a block -32.1%[59 µM], BAZ2B block 1.2%, HP1b chromo inh 27.4%[57 µM] and JMJD2A Tudor -1.9%.
